Measurements reported in the supplement of paper PMC13380429.
Values without a mark were called inactive.

Tested on: Vero E6 infected with SARS-CoV-2
Assay: inhibition of SARS-CoV-2 cytopathic effect; higher = more antiviral protection, active = above 15
Details: 48 h

Row | SMILES | inhibition of SARS-CoV-2 cytopathic effect (1 nM) [%] | inhibition of SARS-CoV-2 cytopathic effect (8.33 nM) [%] | inhibition of SARS-CoV-2 cytopathic effect (100 nM) [%] | inhibition of SARS-CoV-2 cytopathic effect (833.33 nM) [%] | inhibition of SARS-CoV-2 cytopathic effect (10000 nM)
1 | Cc1c(I)c(=O)n(-c2ccccc2)n1C [iodoantipyrine] | -0.48 | -2.57 | -0.75 | -0.95 | 1.55%
2 | N[C@@H]1CCCN(c2c(/C=C3\SC(=O)NC3=O)cccc2-c2ccccc2)C1 | 3.5 | -3.14 | -1.57 | -0.89 | 0%
3 | CC(C)(O)CNc1nc(Nc2ccnc(C(F)(F)F)c2)nc(-c2cccc(C(F)(F)F)n2)n1 [enasidenib] | -2.39 | -0.28 | -1.11 | -2.37 | -1.07%
4 | CO/N=C1/C[C@@H](C(=O)NC[C@@H](O)c2ccccc2)N(C(=O)c2ccc(-c3ccccc3C)cc2)C1 [OT-R-antagonist-1] | -0.95 | 1.59 | -0.48 | 1.09 | -1.5%
5 | CNC(=O)[C@H](Cc1ccccc1)NC(=O)[C@H](CC(C)C)[C@H](CSc1cccs1)C(=O)NO [batimastat] | -1.9 | -1.84 | -3.51 | -9.99 | -12.5%
6 | CC(C)[C@H]1[C@@H]2CC[C@@H](C2)[C@@H]1N | 0.17 | 2.01 | 5.77 | 6.62 | 4.27%
7 | CN(C)C(=O)Oc1cccc([N+](C)(C)C)c1 [neostigmine] | 1.41 | 0.51 | 0.73 | -1.4 | -0.84%
8 | CCOCc1nc2c(N)nc3ccccc3c2n1CC(C)(C)O [resiquimod] | 2.06 | 3.82 | 1.55 | 1.03 | -1.23%
9 | N#C/C(=C1/SC[C@@H](c2ccc(Cl)cc2Cl)S1)n1ccnc1 [luliconazole] | 1 | 1.92 | 2.17 | 1.1 | 3.29%
10 | CC(NC(=O)c1ccccc1/N=C/c1c(O)ccc2ccccc12)c1ccccc1 (stereo not given) [sirtinol] | 3.41 | -0.75 | -3.54 | -2.85 | 0.96%
11 | CC1(C)O[C@@H]2C[C@H]3[C@@H]4CCC5=CC(=O)CC[C@]5(C)[C@@]4(F)[C@@H](O)C[C@]3(C)[C@]2(C(=O)CCl)O1 [halcinonide] | 2.25 | 1.06 | -0.43 | -0.9 | -0.92%
12 | CCCCOc1ccc(CC(=O)NO)cc1 [bufexamac] | 0.27 | -0.68 | 0.49 | 0 | 0.42%
13 | CSc1ccc2c(c1)[C@H](N1CCN(C)CC1)Cc1ccccc1S2 (racemic) [metitepine] | 0.91 | 0.58 | -0.78 | -2.3 | 16.2% (active)
14 | CC(C)(Cc1c[nH]c2ccc(Cl)cc12)NCCOc1ccccc1OCC1CC1 | 0.45 | -0.91 | 0.78 | -2.24 | -19.4%
15 | O=C(/C=C\n1cnc(-c2cc(C(F)(F)F)cc(C(F)(F)F)c2)n1)NNc1cnccn1 [selinexor] | -0.07 | -3.07 | -7.87 | -8.61 | -8.85%
16 | Nc1ccccc1S(N)(=O)=O [2-aminobenzenesulfonamide] | 0.91 | 2.45 | 3.94 | 3.53 | -0.71%
17 | Cc1cc(-c2nncc3c(C(C)(C)C)c(OCc4ncnn4C)nn23)no1 | 1.59 | -1.07 | 0.62 | -3.08 | -1.02%
18 | O=C(O)c1ccccc1S [o-mercapto-benzoic-acid] | -1.65 | -0.03 | 0.12 | -2.81 | -0.55%
19 | Cc1cccc(C)c1-n1c(=O)c2cnc(Nc3ccc(N4CCN(C)CC4)cc3)nc2n2c3ccccc3nc12 | -1.2 | -0.67 | -2.31 | 0.21 | -3.38%
20 | Cn1cc(C2=C(c3cn(C4CCN(Cc5ccccn5)CC4)c4ccccc34)C(=O)NC2=O)c2ccccc21 [enzastaurin] | 0.18 | 1.89 | 1.4 | 1.31 | 3.94%

Row | SMILES | inhibition of SARS-CoV-2 cytopathic effect (1 nM) [%] | inhibition of SARS-CoV-2 cytopathic effect (8.33 nM) [%] | inhibition of SARS-CoV-2 cytopathic effect (100 nM) [%] | inhibition of SARS-CoV-2 cytopathic effect (833.33 nM) [%] | inhibition of SARS-CoV-2 cytopathic effect (10000 nM)
21 | C[C@@H](N)[C@@H](O)c1ccccc1 [1S,2R-phenylpropanolamine] | -1.52 | -0.06 | -0.95 | -0.75 | 0.8%
22 | O=C(Nc1cc(Cl)cc(Cl)c1O)c1c(O)c(Cl)cc(Cl)c1Cl [oxyclozanide] | -1.81 | -0.46 | 0.71 | -1.33 | -1.62%
23 | Oc1ccc2c3c1O[C@H]1c4[nH]c5c(c4C[C@@]4(O)[C@@H](C2)N(CC2CC2)CC[C@]314)C[C@@]1(O)[C@H]2Cc3ccc(O)c4c3[C@@]1(CCN2CC1CC1)[C@H]5O4 [nor-binaltorphimine] | 1.48 | 0.42 | 2.76 | 1.16 | -1.05%
24 | COc1ccc(C(=O)c2ccccc2)c(O)c1 [oxybenzone] | 0.11 | 2.31 | 0.71 | 0.2 | 0.65%
25 | CCCCC/C=C\C/C=C\CCCCCCCC(=O)NCCCC(=O)O [GABA-linoleamide] | 0.87 | 4.17 | 1.92 | -0.22 | -0.15%
26 | O=C(O)CCCNC(=O)c1cccnc1 [pikamilone] | 0.18 | -2.74 | -0.01 | 0.63 | -1.86%
27 | NC(=O)N/N=C/c1ccc(Oc2ccc(F)cc2)cc1 | -1.46 | -1.91 | -0.81 | 1.11 | 3.26%
28 | O=C(O)c1ccc2c(c1)C(=O)N(c1cccc(Oc3ccc([N+](=O)[O-])cc3)c1)C2=O | 1.34 | 0.95 | 0.59 | 1.36 | -0.65%
29 | CC(C)(C)NCC(O)c1cc(Cl)c(N)c(C(F)(F)F)c1 (stereo not given) [mabuterol] | -0.03 | -0.53 | 3.86 | -1.18 | -0.72%
30 | O=[N+]([O-])c1ccccc1S(=O)(=O)NCC1CCC(CNC[C@H]2CCc3ccccc3C2)CC1 (stereo not given in full) | 0.09 | 1.35 | -1.44 | -4.04 | 42.4% (active)
31 | N.N.[Cl][Pt][Cl] [cisplatin] | 1.16 | 0.86 | 0.61 | 3.21 | 1.76%
32 | O=C(O)/C=C/c1ccc(-c2ccc(O)c(C34CC5CC(CC(C5)C3)C4)c2)cc1 [adarotene] | -0.41 | -0.4 | 0.7 | -4.11 | -6.23%
33 | CC(C)C[C@H](CN)CC(=O)O | -2.46 | -1.59 | -0.55 | -0.08 | 0.02%
34 | COCCN1CCN(Cc2ccc(-c3n[nH]c4c3C(=O)c3c(NC(=O)NN5CCOCC5)cccc3-4)cc2)CC1 | 0.81 | -16.4 | 0.61 | 2.47 | 9%
35 | CCCCc1cc2ccccc2c(OCCN(C)C)n1 [dimethisoquin] | 0.87 | 1.84 | -0.28 | 0.5 | -2.53%
36 | COc1ccc(CN2C(=O)C(=O)c3cc(OC(F)(F)F)ccc32)cc1 | -0.15 | 1.14 | 1.79 | 1.75 | 6.79%
37 | Nc1nccc(/C=C/c2ccccc2)n1 | 3.44 | 3.79 | 0.04 | 0.59 | 2.05%
38 | CCCCCCCCCCCCCCCCOP(=O)([O-])OCC[N+](C)(C)C [miltefosine] | -3.26 | -0.08 | 0.27 | 0.17 | 3.55%
39 | CC(C)Oc1ccc(-c2nc(-c3cccc4c3CC[C@@H]4NCCO)no2)cc1C#N [ozanimod] | -1.23 | -0.27 | 2.87 | 0.63 | 59.2% (active)
40 | Fc1ccc(-c2c3cccc(C(F)(F)F)c3nn2Cc2ccc(F)cc2Cl)cc1 | -0.96 | -3.42 | 2.69 | -1.23 | 2.25%
